Molecules are shown by their SMILES. The whole screen tested about 200,000 compounds, of which about 4,500 (2.2%) were called active. About 12% were inconclusive and are not listed. This is one part of a sample in which actives are shown more often than they occur. The call rests on the fitted dose curve; in most records, active means well fitted inhibition curve with a large enough effect; inconclusive means small, poorly fitted or top-dose-only effect, or effect the other way; inactive means flat fitted curve, though single readings scatter.
Potency means the concentration at half of the fitted maximal effect.

Sequence of Cruzipain (Trypanosoma cruzi) (P25779 123-467 limits assumed): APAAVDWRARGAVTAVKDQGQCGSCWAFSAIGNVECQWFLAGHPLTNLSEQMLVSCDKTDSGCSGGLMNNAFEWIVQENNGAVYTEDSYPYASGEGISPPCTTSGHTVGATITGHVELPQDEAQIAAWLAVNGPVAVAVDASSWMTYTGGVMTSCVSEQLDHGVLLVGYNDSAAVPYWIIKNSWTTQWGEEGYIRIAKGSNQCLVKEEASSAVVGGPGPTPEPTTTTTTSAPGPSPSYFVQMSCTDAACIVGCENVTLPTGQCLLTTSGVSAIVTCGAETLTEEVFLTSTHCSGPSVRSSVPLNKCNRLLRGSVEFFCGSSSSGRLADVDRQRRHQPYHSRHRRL

The target of this test is Cruzipain (Trypanosoma cruzi) (UniProt P25779). The test is described as follows: qHTS Assay for Promiscuous and Specific Inhibitors of Cruzain (without detergent). Further: nearly all actives have a fitted effect of over 40% in size. Particulars: purified cruzain, Z-FR-AMC fluorescence, no detergent. The method, then:
Cruzain is a cysteine protease from the tropical parasite Trypanosoma cruzi. Dual qHTS experiment was performed against the NCGC compound collection in order to 1) identify novel inhibitors of the enzyme and 2) profile the compound collection for promiscuous inhibitors operating via colloidal aggregation (by performing detergent-free and detergent-containing comparison screens). Cruzain was assayed by the use of fluorogenic coumarin-based substrate Z-FR-AMC: proteolytic cleavage releases AMC, whose fluorescence is measured at 360 nm excitation and 450 nm emission. Purified cruzain was supplied by the labs of Prof. James McKerrow and Brian Shoichet, UC San Francisco.
This assay had 0.00005% Triton X-100 concentration. See also releated assay "qHTS Assay for Promiscuous and Specific Inhibitors of Cruzain (with detergent)" with 0.01% Triton X-100.
See following references for additional details:
Assay Provider: Shoichet, Brian; University of California, San Fancisco
Screening Center PI: Austin, C.P.
Screening Center: NIH Chemical Genomics Center [NCGC]
Buffer: 100 mM Sodium Acetate, pH 5.5, 5 mM DTT, Triton X-100 concentration: 0.01%.
Buffer in columns 3 and 4 as negative control (no enzyme).
Substrate solution: 2 uM final concentration of Z-FR-AMC (catalog number I-1160, Bachem) dispensed throughout the plate.
Enzyme: 1.5 nM Cruzain final concentration in columns 1, 2, 5-48. Column 1 is neutral (100% activity). Column 2 contained titration of covalent inhibitor K11777, starting concentration 1 mM, then 1:2 dilution in duplicate).
Three uL of enzyme or buffer were dispensed to 1536-well Greiner black solid bottom plates. Compounds and controls (23 nL) were transferred via Kalypsys PinTool. The plates were incubated for 15 min at room temperature, and then 1 uL of substrate solution was added to start the reaction. The plates were immediately transferred to and read 4 times every 30 seconds for 2 min on ViewLux High-throughput CCD imager (Perkin-Elmer) using 360 nm excitation and 450 nm emission fluorescence protocol. The fluorescence intensity difference between the third and the first time points (time lapse of 60 seconds) was used to compute reaction progress.
(In qHTS, concentration-response curves come from the screen itself.)
Consider `COC(=O)COc1ccc2oc(=O)cc(C)c2c1`, for which the max response, negative = inhibition was -6.25% (inactive).

With `Cc1cccc(-n2c(SCC(N)=O)nc3c(oc4ccccc43)c2=O)c1`, the max response, negative = inhibition was -3.27% (inactive).

As to `Cc1cc(Br)ccc1NC(=O)Cn1cnc2sc(C)c(S(=O)(=O)N3CCN(C)CC3)c2c1=O`, the max response, negative = inhibition is -2.69% (inactive).

For the compound `CCOc1ccccc1NC(=O)CCc1ccc(C)o1`, the max response, negative = inhibition is 8.1% (inactive).

Turning to `COc1ccc(NC(=O)CCNS(=O)(=O)c2ccc3c(c2)CCCC(=O)N3)cc1Cl`, the max response, negative = inhibition is -2.51% (inactive).

Turning to `COc1ccc(OCCCn2c(C)nc3cc(C)c(C)cc32)cc1`, the max response, negative = inhibition is 11.2% (inactive).

On to `CCOC(=O)c1ccc(NC2=CC(c3ccc(OCC)cc3)N(c3ccc(C(=O)OCC)cc3)C2=O)cc1` (configuration not stated), for which the max response, negative = inhibition was -9.29% (inactive).

For the compound `CCNC(=S)N(CCc1c(C)[nH]c2ccc(C)cc12)Cc1ccco1`, the max response, negative = inhibition was -13.2% (inactive).

With `Cc1ccc(Nc2nc(-c3sc(NC(=O)c4ccccc4)nc3C)cs2)cc1`, the Potency was 31.6 µM (active).

As to `C[C@@H]1C(c2ccc(F)cc2)=NN(c2ccc(Br)cc2)[C@H]1C(=O)N1CCOC1=O`, the Potency is 22.4 µM (active).

`COc1cc(C(CC(=O)NCCC(C)C)N2Cc3ccccc3C2=O)cc(OC)c1OC` (configuration not stated): the max response, negative = inhibition was 2.58% (inactive).

On to `COc1cc(-c2nnn(CC(=O)NCc3ccccc3)n2)cc(OC)c1OC`, for which the max response, negative = inhibition is 25.6% (inactive).

`CN1CCN(c2ccc(S(=O)(=O)Nc3ccccc3)cc2[N+](=O)[O-])CC1`: the max response, negative = inhibition is -3.45% (inactive).

Regarding `O=C(Nc1ccc2c(c1)CCC2)c1cccc(S(=O)(=O)N2CCN(c3ccc(F)cc3)CC2)c1`, the Potency was 20 µM (active).

As to `Nc1nc(SCc2ccccc2Cl)n[nH]1`, the max response, negative = inhibition was 3.93% (inactive).

On to `CC(=O)N1CCCc2ccc(NS(=O)(=O)c3ccc(F)cc3F)cc21`, for which the max response, negative = inhibition was 8.5% (inactive).

Take `C=CC(C1=CC(=O)C=CC1=O)c1ccc(O)cc1` (configuration not stated): the max response, negative = inhibition is -6.77% (inactive).

As to `CCOc1ccc(CNC(=O)CCC(=O)N2CCSc3ccccc32)cc1`, the max response, negative = inhibition is 1.55% (inactive).

In the case of `COc1ccc(S(=O)(=O)N2CCCC(C(=O)Nc3ccc(NC(=O)c4ccccn4)cc3)C2)cc1` (configuration not stated), the max response, negative = inhibition was -11.4% (inactive).

With `O=C(NCCc1ccccc1)c1ccc(OCCOc2ccccc2)cc1`, the Potency was 20 µM (active).

Consider `COc1cccc(NC(=O)Cn2c(=O)cc(C)c3c(C)nn(-c4cccc(F)c4)c32)c1`, for which the max response, negative = inhibition is -8.29% (inactive).

For `Cc1ccc(NC(=O)c2ccc3[nH]c(C)cc(=O)c3c2)c(C)c1`, the max response, negative = inhibition was -6.14% (inactive).

As for `COc1cc(OC)c(/C=N/NC(=O)c2ccc([N+](=O)[O-])cc2)cc1Br`, the max response, negative = inhibition was -5.61% (inactive).

`COc1ccc(C(=O)Nc2nc(-c3ccc(S(=O)(=O)N4CCOCC4)cc3)cs2)cc1`: the max response, negative = inhibition was -19.9% (inactive).

As to `Cc1nc2nc(SCC(=O)NCc3ccco3)nn2c(C)c1Cc1ccccc1`, the max response, negative = inhibition is -3.94% (inactive).

For `CC1(C)CC(=O)c2c(n(S(=O)(=O)c3ccccc3)c3ccc(NS(=O)(=O)c4ccccc4)cc23)C1`, the Potency is 31.6 µM (active).

As for `CN(C)c1ccc(NC(=S)N(CCc2ccccc2)C2CC(=O)N(c3c(Cl)cccc3Cl)C2=O)cc1` (configuration not stated), the Potency is 15.8 µM (active).

Take `COc1ccc(-n2nc(C(=O)NCCc3ccc(Cl)cc3)c3c4ccccc4n(C)c3c2=O)cc1Cl`: the max response, negative = inhibition is -5.4% (inactive).

Turning to `O=C(Nc1ccccc1)c1ccc2c(c1)OCO2`, the max response, negative = inhibition was 1.37% (inactive).

Take `Cc1ccccc1NC(=O)Cn1c(=O)n(CCc2ccccc2)c(=O)c2ccccc21`: the max response, negative = inhibition is -10.6% (inactive).

Regarding `Cc1cc2[nH]ncc2cc1NC(=S)NC(=O)c1ccccc1`, the max response, negative = inhibition is 0.868% (inactive).

Regarding `COCCNc1ncnc2c1c(-c1ccccc1)cn2-c1ccc(C)c(Cl)c1`, the max response, negative = inhibition was 6.98% (inactive).

Consider `Cc1ccc(NC(=O)CSc2nc3c([nH]c4ccccc43)c(=O)n2-c2ccccc2)cc1Cl`, for which the max response, negative = inhibition is 2.09% (inactive).

`Cc1cccc(NC(=O)N2CCN(C)c3ncccc32)c1C`: the max response, negative = inhibition was 2.65% (inactive).

Regarding `COCCNC(=O)c1ccc2c(c1)N(Cc1cccc(Cl)c1)C(=O)c1ccccc1S2(=O)=O`, the max response, negative = inhibition was 9.95% (inactive).

As for `COc1ccc(NC(=O)Cn2c(=O)n(Cc3ccc(C(=O)NCc4ccccc4Cl)cc3)c(=O)c3ccccc32)cc1`, the Potency was 10 µM (active).

As for `Cc1ccc(CNC(=O)CCc2c(C)nn(-c3ccc(N4CCCC4)nn3)c2C)cc1`, the max response, negative = inhibition is -1.47% (inactive).

With `CC(C)c1ccc(NC(=O)Cn2nnc(C(=O)NCCc3ccccc3)c2N)cc1`, the Potency was 3.16 µM (active).

In the case of `CC(=O)Oc1ccc(C)cc1N1C(=O)c2ccc(C(=O)O)cc2C1=O`, the max response, negative = inhibition is -6.79% (inactive).

With `Cc1nn(CC(=O)O)c(=O)c2cc3cc(F)ccc3n12`, the max response, negative = inhibition was -12.5% (inactive).

Turning to `COc1ccc(NC(=O)CSc2nccn2Cc2ccc3c(c2)OCO3)cc1`, the max response, negative = inhibition was -5.6% (inactive).

As for `O=C(NC(c1ccccc1)c1ccccc1)N1CCN(CCO)CC1`, the max response, negative = inhibition is -2.87% (inactive).

With `COc1ccc(C2CC(=O)n3c(nc4ccccc43)S2)cc1OC` (configuration not stated), the max response, negative = inhibition is 0.892% (inactive).

On to `O=C(NCCc1ccccc1)/C(=C\c1ccc([N+](=O)[O-])cc1)NC(=O)c1ccccc1`, for which the max response, negative = inhibition was -28.6% (inactive).

Regarding `COc1ccc(C2=NC(c3ccncc3)=Nc3ccc(Br)cc3N2)cc1`, the max response, negative = inhibition was 11.4% (inactive).

In the case of `Cc1ccc(Cc2nc3ccccc3nc2SCC(=O)Nc2cccc(C(F)(F)F)c2)cc1`, the max response, negative = inhibition is -25% (inactive).

As to `COc1cn(CC(=O)Nc2cccc(C)c2C)c(CN2CCCCC2)cc1=O`, the max response, negative = inhibition was 9% (inactive).

Take `COc1ccc(CCC(=O)NCCc2csc(-c3ccc(Cl)cc3)n2)cc1`: the max response, negative = inhibition is 28.2% (inactive).

Regarding `CNc1nc(SC)nc(N(C#N)CC(=O)OC)n1`, the Potency is 25.1 µM (active).

Take `COc1ccc(C)cc1Nc1nc2ccccc2c2nnc(C)n12`: the max response, negative = inhibition was -0.388% (inactive).

For the compound `Cc1c(Br)c([N+](=O)[O-])nn1CC(=O)Nc1sc2c(c1C(=O)OC(C)C)CCC(C)C2` (configuration not stated), the Potency was 15.8 µM (active).

For the compound `CC(=O)c1c(C)[nH]c(C(=O)OCC(=O)Nc2cc(S(=O)(=O)N3CCCCC3)ccc2C)c1C`, the max response, negative = inhibition was 9.33% (inactive).

Take `O=C(CSc1nc(C2CC2)nc2ccccc12)Nc1ccc2c(c1)OCCO2`: the max response, negative = inhibition is 2.26% (inactive).

As to `Cc1cc(C)c(C2C3=C(Nc4c2c(C)nn4-c2ccccn2)c2ccccc2C3=O)c(C)c1` (configuration not stated), the Potency was 12.6 µM (active).

Take `COc1cccc(Cn2c(SCc3ccc(C(=O)N4CCC(C)CC4)cc3)nc3ccncc32)c1`: the max response, negative = inhibition was 6.55% (inactive).

As for `COc1cccc(NC(=O)c2csnn2)c1`, the max response, negative = inhibition was -5.7% (inactive).

Consider `CC1=C(c2ccc(F)cc2)S(=O)(=O)N=C1N1CCC(C(=O)NCCc2ccccc2C)CC1`, for which the max response, negative = inhibition was -2.21% (inactive).

The values are drawn from PubChem BioAssay AID1476 (National Center for Advancing Translational Sciences (NCATS), 2009).
